Reference: the supplement of paper PMC11001985

compound: C#CCNC(=O)CCSSCCC(=O)NCCc1ccc(C=O)c(C=O)c1; assay: lysine labeling ratio R10:1 (500 µM / 50 µM probe), SILAC-ABPP in living cells; higher = lower intrinsic lysine reactivity toward the probe, active = 2 or less; conditions: HeLa; probe concentrations 500 vs 50 µM
How it was run: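 SILAC light and heavy living HeLa cells in PBS at room temperature were labelled with 50 µM or 500 µM of an alkyne-tagged, disulfide-linked lysine probe, with forward and reverse label swaps. Mixed lysates were clicked to biotin-azide, trypsin-digested, captured on neutravidin, DTT-released, alkylated and analysed by LC-MS/MS on a TIMS-TOF Pro. R is the filtered median high-probe/low-probe MS1 peptide ratio per lysine, then the median across forward and reverse replicates. Ratios are capped at 20.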

Chain of UniProt Q13813 (Q13813 whole entry): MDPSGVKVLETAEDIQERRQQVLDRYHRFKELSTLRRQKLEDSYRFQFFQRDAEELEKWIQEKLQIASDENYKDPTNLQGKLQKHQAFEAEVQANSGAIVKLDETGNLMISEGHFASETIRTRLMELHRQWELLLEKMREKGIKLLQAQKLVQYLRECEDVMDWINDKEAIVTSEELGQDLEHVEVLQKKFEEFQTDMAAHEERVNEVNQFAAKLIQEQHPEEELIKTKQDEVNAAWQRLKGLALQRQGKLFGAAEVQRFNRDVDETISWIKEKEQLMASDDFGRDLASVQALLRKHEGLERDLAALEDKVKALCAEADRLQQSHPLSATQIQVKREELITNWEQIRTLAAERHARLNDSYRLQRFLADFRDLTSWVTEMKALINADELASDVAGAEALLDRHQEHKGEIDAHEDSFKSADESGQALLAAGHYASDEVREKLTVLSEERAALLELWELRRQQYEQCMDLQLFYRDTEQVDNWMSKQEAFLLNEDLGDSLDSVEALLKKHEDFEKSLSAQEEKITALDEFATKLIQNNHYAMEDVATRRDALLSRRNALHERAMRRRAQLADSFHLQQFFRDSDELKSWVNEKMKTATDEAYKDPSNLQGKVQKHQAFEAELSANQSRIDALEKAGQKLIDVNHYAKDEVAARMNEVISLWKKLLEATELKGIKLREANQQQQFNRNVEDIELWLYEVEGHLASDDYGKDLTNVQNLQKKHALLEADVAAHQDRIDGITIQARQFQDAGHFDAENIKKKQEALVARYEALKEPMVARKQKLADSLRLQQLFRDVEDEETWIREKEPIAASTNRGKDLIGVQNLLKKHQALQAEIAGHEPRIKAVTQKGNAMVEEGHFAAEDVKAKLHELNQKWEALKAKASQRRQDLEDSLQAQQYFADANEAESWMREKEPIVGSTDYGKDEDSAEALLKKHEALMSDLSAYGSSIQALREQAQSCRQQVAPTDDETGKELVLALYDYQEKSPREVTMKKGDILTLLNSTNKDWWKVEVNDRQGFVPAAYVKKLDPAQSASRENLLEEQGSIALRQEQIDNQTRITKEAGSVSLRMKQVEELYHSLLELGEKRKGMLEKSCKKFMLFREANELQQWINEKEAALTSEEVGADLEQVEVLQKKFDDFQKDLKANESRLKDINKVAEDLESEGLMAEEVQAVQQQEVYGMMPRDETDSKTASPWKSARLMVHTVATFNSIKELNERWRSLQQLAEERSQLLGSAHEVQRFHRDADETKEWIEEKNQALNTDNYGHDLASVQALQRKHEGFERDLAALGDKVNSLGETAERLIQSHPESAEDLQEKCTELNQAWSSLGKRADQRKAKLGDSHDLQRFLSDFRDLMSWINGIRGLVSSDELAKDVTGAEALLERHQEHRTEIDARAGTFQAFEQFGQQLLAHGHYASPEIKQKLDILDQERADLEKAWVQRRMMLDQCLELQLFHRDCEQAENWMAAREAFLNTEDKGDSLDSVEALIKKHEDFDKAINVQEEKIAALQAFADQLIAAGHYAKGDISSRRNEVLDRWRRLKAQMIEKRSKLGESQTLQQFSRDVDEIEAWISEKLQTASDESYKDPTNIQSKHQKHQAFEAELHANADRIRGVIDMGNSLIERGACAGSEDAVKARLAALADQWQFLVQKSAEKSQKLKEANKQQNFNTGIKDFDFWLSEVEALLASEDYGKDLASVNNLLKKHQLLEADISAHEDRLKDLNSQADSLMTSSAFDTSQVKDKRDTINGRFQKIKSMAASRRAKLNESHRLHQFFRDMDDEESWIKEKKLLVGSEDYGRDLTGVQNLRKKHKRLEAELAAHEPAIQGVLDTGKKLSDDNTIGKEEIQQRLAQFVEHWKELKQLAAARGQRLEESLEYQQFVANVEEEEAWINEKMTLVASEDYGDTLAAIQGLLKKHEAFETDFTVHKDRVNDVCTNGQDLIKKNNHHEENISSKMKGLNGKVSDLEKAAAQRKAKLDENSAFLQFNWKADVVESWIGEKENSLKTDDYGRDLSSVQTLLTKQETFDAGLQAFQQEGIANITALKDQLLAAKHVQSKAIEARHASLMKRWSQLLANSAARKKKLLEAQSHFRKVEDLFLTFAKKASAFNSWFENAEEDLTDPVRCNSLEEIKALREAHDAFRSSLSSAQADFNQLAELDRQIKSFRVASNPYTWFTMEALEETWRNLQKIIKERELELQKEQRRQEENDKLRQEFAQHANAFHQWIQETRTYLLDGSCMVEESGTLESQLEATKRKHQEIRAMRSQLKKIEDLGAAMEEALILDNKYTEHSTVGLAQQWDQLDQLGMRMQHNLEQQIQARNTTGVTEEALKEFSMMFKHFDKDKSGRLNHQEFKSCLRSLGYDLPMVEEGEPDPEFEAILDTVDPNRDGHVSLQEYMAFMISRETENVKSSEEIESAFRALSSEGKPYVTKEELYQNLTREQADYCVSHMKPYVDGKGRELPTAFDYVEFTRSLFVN
Chain of UniProt P18084 (P18084 whole entry): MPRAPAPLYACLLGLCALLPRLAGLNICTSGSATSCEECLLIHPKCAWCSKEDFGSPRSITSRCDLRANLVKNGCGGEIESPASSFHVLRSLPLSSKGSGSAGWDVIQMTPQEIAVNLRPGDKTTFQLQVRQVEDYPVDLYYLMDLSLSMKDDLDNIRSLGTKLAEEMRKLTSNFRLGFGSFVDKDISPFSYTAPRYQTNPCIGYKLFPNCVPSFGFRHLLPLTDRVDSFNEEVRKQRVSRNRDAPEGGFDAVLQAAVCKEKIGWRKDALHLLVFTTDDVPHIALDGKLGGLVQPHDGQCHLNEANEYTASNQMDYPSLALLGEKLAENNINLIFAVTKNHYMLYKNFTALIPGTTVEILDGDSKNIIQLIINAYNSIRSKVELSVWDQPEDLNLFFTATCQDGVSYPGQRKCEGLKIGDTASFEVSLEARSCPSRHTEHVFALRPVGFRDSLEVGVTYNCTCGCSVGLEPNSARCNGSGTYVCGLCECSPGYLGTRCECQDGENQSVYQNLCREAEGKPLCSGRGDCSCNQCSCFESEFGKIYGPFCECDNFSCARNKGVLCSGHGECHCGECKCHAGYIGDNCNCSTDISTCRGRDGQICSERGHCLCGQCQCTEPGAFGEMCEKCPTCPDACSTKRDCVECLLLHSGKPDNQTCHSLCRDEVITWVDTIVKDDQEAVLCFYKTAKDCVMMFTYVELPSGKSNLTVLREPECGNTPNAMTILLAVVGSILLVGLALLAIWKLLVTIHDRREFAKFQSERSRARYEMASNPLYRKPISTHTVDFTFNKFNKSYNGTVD
Chain of UniProt P02786 (P02786 whole entry, looked up): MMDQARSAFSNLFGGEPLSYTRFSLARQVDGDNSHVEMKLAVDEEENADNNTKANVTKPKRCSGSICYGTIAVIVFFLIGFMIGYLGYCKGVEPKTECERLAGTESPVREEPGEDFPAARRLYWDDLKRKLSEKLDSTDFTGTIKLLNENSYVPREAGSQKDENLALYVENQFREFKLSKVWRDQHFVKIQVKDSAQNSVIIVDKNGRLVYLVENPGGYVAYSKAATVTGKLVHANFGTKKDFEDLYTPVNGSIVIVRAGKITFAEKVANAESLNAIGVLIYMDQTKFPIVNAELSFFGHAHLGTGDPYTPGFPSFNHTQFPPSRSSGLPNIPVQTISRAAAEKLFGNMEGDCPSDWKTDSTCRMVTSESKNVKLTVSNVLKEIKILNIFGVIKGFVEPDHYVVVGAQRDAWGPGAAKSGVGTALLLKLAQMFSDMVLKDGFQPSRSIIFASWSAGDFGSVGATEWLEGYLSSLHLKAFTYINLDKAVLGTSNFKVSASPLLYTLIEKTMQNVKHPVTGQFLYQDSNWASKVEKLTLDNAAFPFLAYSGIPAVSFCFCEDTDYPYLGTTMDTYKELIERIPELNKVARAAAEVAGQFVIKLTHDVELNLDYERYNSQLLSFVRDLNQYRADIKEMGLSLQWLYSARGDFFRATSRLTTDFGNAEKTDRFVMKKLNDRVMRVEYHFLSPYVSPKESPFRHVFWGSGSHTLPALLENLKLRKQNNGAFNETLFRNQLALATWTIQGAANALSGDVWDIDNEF
Chain of UniProt Q13444 (Q13444 whole entry): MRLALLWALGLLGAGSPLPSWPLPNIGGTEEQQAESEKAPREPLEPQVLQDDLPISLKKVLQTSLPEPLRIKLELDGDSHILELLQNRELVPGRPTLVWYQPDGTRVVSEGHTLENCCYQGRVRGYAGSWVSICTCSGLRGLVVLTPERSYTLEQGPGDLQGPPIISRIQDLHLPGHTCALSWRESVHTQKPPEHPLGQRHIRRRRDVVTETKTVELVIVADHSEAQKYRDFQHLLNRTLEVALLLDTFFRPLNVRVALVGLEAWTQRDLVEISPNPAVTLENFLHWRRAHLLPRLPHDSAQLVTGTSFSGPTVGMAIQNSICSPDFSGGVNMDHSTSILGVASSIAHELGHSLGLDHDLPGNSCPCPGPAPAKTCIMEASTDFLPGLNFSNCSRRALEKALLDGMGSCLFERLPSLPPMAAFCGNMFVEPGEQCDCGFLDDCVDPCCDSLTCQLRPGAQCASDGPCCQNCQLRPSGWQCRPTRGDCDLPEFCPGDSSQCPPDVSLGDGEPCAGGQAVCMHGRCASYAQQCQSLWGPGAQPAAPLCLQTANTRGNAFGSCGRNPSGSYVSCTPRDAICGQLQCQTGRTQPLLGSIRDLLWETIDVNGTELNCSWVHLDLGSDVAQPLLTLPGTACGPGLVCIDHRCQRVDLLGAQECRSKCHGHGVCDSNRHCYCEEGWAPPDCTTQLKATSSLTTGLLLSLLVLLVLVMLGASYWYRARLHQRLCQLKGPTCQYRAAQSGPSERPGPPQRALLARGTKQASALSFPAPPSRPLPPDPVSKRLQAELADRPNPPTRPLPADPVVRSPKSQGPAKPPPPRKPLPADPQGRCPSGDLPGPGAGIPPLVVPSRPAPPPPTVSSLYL
Chain of UniProt Q9NX63 (Q9NX63 whole entry): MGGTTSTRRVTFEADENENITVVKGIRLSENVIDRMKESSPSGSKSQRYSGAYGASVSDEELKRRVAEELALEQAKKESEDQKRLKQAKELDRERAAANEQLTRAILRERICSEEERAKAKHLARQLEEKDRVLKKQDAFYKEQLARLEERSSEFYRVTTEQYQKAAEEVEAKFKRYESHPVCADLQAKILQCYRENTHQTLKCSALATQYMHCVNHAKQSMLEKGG

Lysine labeling ratio R10:1, active:
UniProt P49591 (lysine site: K12) 0.947
CHCHD3 (lysine site: K86) (UniProt Q9NX63) 0.99
SPTAN1 (lysine site: K1543) (UniProt Q13813) 1.58
C1QBP (lysine site: K91) (UniProt Q07021) 0.97
UniProt P25705 (lysine site: K194) 1.81
RPL3 (lysine site: K155) (UniProt P39023) 0.69
MSLN (lysine site: K306) (UniProt Q13421) 1.74
FAT4 (lysine site: K1251) (UniProt Q6V0I7) 1.62
PSMD1 (lysine site: K890) (UniProt Q99460) 1.11

Lysine labeling ratio R10:1, inactive:
PTGFRN (lysine site: K576) (UniProt Q9P2B2) 2.67
UniProt P16144 (lysine site: K510) 2.83
PGK1 (lysine site: K323) (UniProt P00558) 5.55
UniProt Q15149 (lysine site: K4027) 2.34
UniProt P62244 (lysine site: K60) 2.48
F11R (lysine site: K178) (UniProt Q9Y624) 5.39
TKT (lysine site: K352) (UniProt P29401) 6
UniProt P62805 (lysine site: K78) 8.41
ITGB5 (lysine site: K72) (UniProt P18084) 2.3
GSN (lysine site: K239) (UniProt P06396) 4.08
TFRC (lysine site: K177) (UniProt P02786) 2.39
UniProt P06576 (lysine site: K264) 4.08
CDH2 (lysine site: K699) (UniProt P19022) 10.6
KRT18 (lysine site: K407) (UniProt P05783) 8.64
ADAM15 (lysine site: K660) (UniProt Q13444) 4.34
SEMA3C (lysine site: K570) (UniProt Q99985) 8.1
UniProt Q15149 (lysine site: K597) 3.48
DARS (lysine site: K40) (UniProt P14868) 2.54
FLOT1 (lysine site: K246) (UniProt O75955) 2.54
SPTAN1 (lysine site: K441) (UniProt Q13813) 2.17
HSPA8 (lysine site: K531) (UniProt P11142) 3.46
NUMA1 (lysine site: K925) (UniProt Q14980) 2.01
UniProt P60228 (lysine site: K409) 2.54
HNRNPU (lysine site: K352) (UniProt Q00839) 2.95
DNAJA1 (lysine site: K144) (UniProt P31689) 2.55
C3 (lysine site: K1535) (UniProt P01024) 5.81
ITGB5 (lysine site: K163) (UniProt P18084) 2.53
NUCB1 (lysine site: K302) (UniProt Q02818) 2.22
SPTAN1 (lysine site: K1750) (UniProt Q13813) 2.19
ENO1 (lysine site: K262) (UniProt P06733) 2.83
PTPRS (lysine site: K370) (UniProt Q13332) 2.37
